Results reported in PubChem BioAssay (NCI).
This is part of a sample that, as a whole, favours compounds with a hit. Of some 83,000 tested, about 20% had one in any assay.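 Cells were grown in 96-well plates and exposed to the test compound at a single concentration for 48 hours; results are reported as percent growth, with values below 10 considered active.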 The source made the active and inactive calls.

Legend:
Experiment in all cases: NCI-60 one-dose screen, 48 h (100 = growth as untreated, 0 = no growth, -100 = all killed)
Conditions in all cases: 10 µM unless noted
[1] = tested on: NCI-H23 lung
[2] = tested on: NCI-H226 lung
[3] = tested on: NCI-H322M lung
[4] = tested on: HOP-62 NSCLC
[5] = tested on: NCI-H460 lung
[6] = tested on: HOP-92 NSCLC
[7] = tested on: NCI-H522 lung
[8] = tested on: A549/ATCC NSCLC
[9] = tested on: 786-0 renal
[10] = tested on: COLO 205 colon
[11] = tested on: DU-145 prostate
[12] = tested on: K-562 leukemia
[13] = tested on: MALME-3M melanoma
[14] = tested on: MDA-MB-231 breast
[15] = tested on: RXF 393 renal
[16] = tested on: SF-268 CNS
[17] = tested on: SF-295 CNS
[18] = tested on: SF-539 CNS
[19] = tested on: UACC-257 melanoma
[20] = tested on: M14 melanoma

Measured: growth

c1cnc2[nH]cc(-c3csc(-c4cn(CCCN5CCOCC5)c5ccccc45)n3)c2c1
active: [12] 1.22%
inactive: [1] 68.1% | [2] 61.5% | [3] 80.2% | [4] 48.7% | [5] 45.4% | [6] 12% | [7] 56.9% | [8] 54.4% | [9] 28.4% | [10] 31.2% | [11] 82% | [13] 61.1% | [14] 27.1% | [15] 24.9% | [16] 52.3% | [17] 16.7% | [18] 52.9% | [19] 85% | [20] 14.5%

COC(=O)c1cc(-c2ccc(OC)cc2)[nH]c1N/N=C/c1c(Cl)cccc1Cl
active: [4] -42.5% | [5] -9.38% | [8] 5.26% | [9] -14% | [10] -23.9% | [11] -26.2% | [12] 0.823% | [14] 7.56% | [15] -44.2% | [17] -28.2% | [18] -38.8% | [20] -59.3%
inactive: [1] 46.1% | [2] 38.1% | [3] 36.1% | [6] 47.4% | [7] 10.5% | [13] 24.7% | [16] 13.8% | [19] 14.2%

CNC(=O)c1c(NC(=O)c2ccc(C(F)(F)F)cc2)sc2c1CCC(=O)C2
active: [1] -5.25% | [2] 9.17% | [5] 4.57% | [6] -35.8% | [7] -26.1% | [10] -36.1% | [12] 7.84% | [13] -9.54% | [14] -37.1% | [15] -7.89% | [16] 9.61% | [17] -9.06% | [18] -58.6% | [19] 1.26% | [20] -11.6%
inactive: [3] 29.5% | [4] 14.5% | [8] 13.7% | [9] 10.3% | [11] 29%

COC(=O)c1c2c(c[n+]([O-])c1C)C(=O)C(NCc1ccccc1)=CC2=O
inactive: [9] 10.5%
active: [1] -34.1% | [2] -9.27% | [3] -8.65% | [4] 4.14% | [5] -30.3% | [6] -29.7% | [7] -30.5% | [8] -19.8% | [10] -52.5% | [11] -87.1% | [12] 1.41% | [13] -93.4% | [14] -3.95% | [15] -26% | [16] -13.9% | [17] -45.3% | [18] -71.7% | [19] -81.5% | [20] -77.8%

Cc1nn(-c2ccccc2)c(Oc2ccccn2)c1-c1nc2ccccc2s1
inactive: [1] 87.7% | [2] 93.8% | [3] 93.3% | [4] 112% | [5] 106% | [6] 80.9% | [7] 82.2% | [8] 92.9% | [9] 104% | [10] 110% | [11] 98.6% | [12] 90.7% | [13] 103% | [14] 124% | [15] 86.1% | [16] 92.9% | [17] 115% | [18] 108% | [19] 98% | [20] 108%

COc1ccc(C(=S)N2CCN(c3ccccc3Cl)CC2)cc1OC
inactive: [1] 117% | [2] 98.1% | [3] 86.6% | [4] 90.9% | [5] 115% | [6] 86% | [7] 85.8% | [8] 115% | [9] 97.5% | [10] 99.5% | [11] 111% | [12] 106% | [13] 90.8% | [14] 102% | [15] 111% | [16] 99.4% | [17] 91.7% | [18] 99.4% | [19] 104% | [20] 92.8%

O=C1C(Cl)=C(Oc2ccccc2)C(=O)c2ccccc21
inactive: [1] 85.9% | [2] 90.8% | [3] 83.1% | [4] 86% | [5] 94.4% | [6] 72.6% | [8] 100% | [9] 94.1% | [10] 32.3% | [11] 122% | [12] 37.2% | [13] 76.3% | [14] 81.4% | [15] 96.8% | [16] 79.3% | [17] 76.6% | [18] 75.2% | [19] 89.9% | [20] 96.2%
active: [7] -83.3%

CCOC(=O)c1ccc2[nH]c(O)c(C(=Nc3ccc(N(C)C(=O)CN4CCN(C)CC4)cc3)c3ccccc3)c2c1
inactive: [2] 15.5% | [3] 11.7% | [6] 30.3%
active: [1] -59.3% | [4] -5.97% | [5] -27.1% | [7] -48.8% | [8] -20.5% | [9] -95% | [10] -56.3% | [11] -9.05% | [12] -20.8% | [13] -88.9% | [14] -72.3% | [15] -97.7% | [16] 7.68% | [17] -6.29% | [18] -91.1% | [19] -55.4% | [20] -78.5%
